# Measured values taken from PubChem BioAssay (Tox21).
# Results filed as inconclusive are left out. Where a call stands in place of a potency, no number is given. Unmarked numbers belong to inactive results. Active and inactive are the calls of the source. The call rests on the fitted dose curve; in most records, active means well fitted cell-killing curve with a large enough effect in the repeat runs; inconclusive means weak or mixed curves, or effect the other way; inactive means flat fitted curve, though single readings scatter.
# Experiment: cAMP Responsive Elements (CRE) small molecule antagonists, cell-based qHTS assay: qHTS cell viability counter screen (AID 2060913); further: nearly all actives have a fitted effect of over 40% in size
# Settings: CRE-bla HEK293T viability, CellTiter-Glo luminescence, 5 h; series mostly up to 92.4 µM
# In short: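 CRE-bla HEK293T cells were seeded in assay medium with 10% dialyzed FBS, incubated 18 hrs at 37 C, then exposed to compounds plus 0.25 uM final NKH477 for 3 hrs. Viability was read by CellTiter-Glo luminescence after 30 min, in the same wells.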
SMILES,Potency,"viability change, negative = cytotoxic"
COc1cc(OC)cc(OC)c1,inactive,
CC(=O)CC(=O)Nc1ccccc1C,inactive,
C[C@](N)(Cc1ccc(O)cc1)C(=O)O,,-1.28% [at 8.39 µM]
CCCCCC/C=C\CCCCCCCC(=O)O,inactive,
c1ccc2cc(Nc3ccc(Nc4ccc5ccccc5c4)cc3)ccc2c1,inactive,
COc1ccc(-c2coc3cc(O)cc(O)c3c2=O)cc1,inactive,
CC1=C(C(=O)O)N2C(=O)[C@@H](NC(=O)[C@H](N)C3=CCC=CC3)[C@H]2SC1,inactive,
O=C(O)CP(=O)(O)O,inactive,
CN(C)c1ccc(C(c2ccccc2)c2ccc(N(C)C)cc2)cc1,inactive,
C1C[C@@H]2[C@H]3CC[C@H](C3)[C@@H]2C1,inactive,
CN(C)CCN1C(=O)c2ccccc2N(C)c2ccccc21,inactive,
O=C1CCC(N2C(=O)c3ccccc3C2=O)C(=O)N1 (stereo not given),inactive,
C=O,inactive,
CCCCC(CC)COC(=O)c1ccc(N(C)C)cc1 (stereo not given),inactive,
C=C[Si](OC)(OC)OC,inactive,
COc1cc2c(cc1OC)CN(C(=O)[C@H](C)N[C@@H](CCc1ccccc1)C(=O)O)[C@H](C(=O)O)C2,inactive,
O=C1CC2(CCCC2)CC(=O)N1CCCCN1CCN(c2ncccn2)CC1,inactive,
CCCCCCCCCCCCCCCCC(=O)O,inactive,
Nc1ccc2cc3ccc(N)cc3nc2c1,inactive,
COCCc1ccc(OCC2CO2)cc1 (stereo not given),inactive,

SMILES,Potency,"viability change, negative = cytotoxic"
CC(=O)O[C@@H]1C[C@@H]2CC[C@@]1(C)C2(C)C,inactive,
Nc1nc2ccc([N+](=O)[O-])cc2s1,inactive,
CC(C)OC(=O)C(C)N(C(=O)c1ccccc1)c1ccc(F)c(Cl)c1 (stereo not given),inactive,
CC(=O)CC(=O)Nc1ccccc1,inactive,
Cc1ncc(CO)c(CO)c1O,inactive,
CCc1oc2ccccc2c1C(=O)c1cc(I)c(O)c(I)c1,inactive,
CN1CCN(c2ccccc2/C=C2\SCCN(c3ccc(Cl)c(Cl)c3)C2=O)CC1,inactive,
CCCCCCCCCCOS(=O)(=O)O,inactive,
C=C(C)[C@@H]1CCC2=CCC[C@@H](C)[C@]2(C)C1,inactive,
CC(C)(C)OC(=O)N1C[C@@H](F)C[C@H]1C(=O)O,inactive,
O=C1CCCCO1,inactive,
O=[N+]([O-])c1ccc2[nH]ncc2c1,inactive,
O=C(Nc1ccc2c(c1)Cc1ccccc1-2)C(F)(F)F,inactive,
CCC(C(=O)OCCN1CCOC(c2ccccc2)C1C)c1ccccc1 (stereo not given),inactive,
COc1c(Br)cc(Br)c(C)c1Br,inactive,
NC(=O)c1cc[n+](CC2=C(C(=O)[O-])N3C(=O)[C@@H](NC(=O)Cc4cccs4)[C@H]3SC2)cc1,inactive,
O=C(O)c1cc(C(=O)O)cc([N+](=O)[O-])c1,inactive,
NCCc1cnc[nH]1,inactive,
COc1ccc2c(c1)C(=O)N(CCc1ccc(S(=O)(=O)NC(=O)NC3CCCCC3)cc1)C(=O)C2(C)C,inactive,
CN1CCCCC1CCN1c2ccccc2Sc2ccc(S(C)=O)cc21 (stereo not given),inactive,
